Measurements as given in the supplement of paper PMC9262897, “Low-cost anti-mycobacterial drug discovery using engineered E. coli” (Nature Communications, 2022).
Structures can show the parent of a compound that is named as a salt. ± gives the standard deviation of the averaged measurements.

Columns and labels:
Experiment in all cases: growth (OD600 after 10 h); higher = more growth (less inhibition)
[1] = tested on: E. coli TESEC Alr+ wild-type control; details: compound 0.1 mM; raw OD600 reference: median of DMSO wells 0.241, cell-free background 0.041
Method: (§1)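 TESEC Mtb Alr E. coli, or the Alr+ wild-type control, in 384-well plates with Prestwick library compounds at 0.1 mM and 1% DMSO, across arabinose induction levels of 1E3 to 1E7 nM. Growth is read as OD600 after 10 h at 37 °C in triplicate biological replicates.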

E. coli TESEC Mtb Alr [2] = details: compound 0.1 mM
Method: as §1

E. coli TESEC Mtb Asd = details: compound 0.1 mM
Method: (§2)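 TESEC E. coli strains in which the native enzyme is deleted and replaced by arabinose-inducible Mtb Asd, DapB, CysH or TrpD, each grown in its selective medium. Strains were screened against the Prestwick library at 0.1 mM and 1% DMSO in 384-well format at low and high arabinose induction. Growth is read as OD600 after 10 h in triplicate.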

E. coli TESEC Mtb DapB = details: compound 0.1 mM
Method: as §2

[3] = tested on: E. coli TESEC Alr+ wild-type control; details: compound 0.1 mM; raw OD600 reference: median of DMSO wells 0.49, cell-free background 0.052
Method: (§3)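 TESEC Mtb Alr E. coli (ΔaraC ΔtolC ΔentC Δalr ΔdadX, arabinose-inducible Mtb Alr) or the Alr+ wild-type control strain, grown in defined M9-fructose medium without D-alanine in 96-well plates with Prestwick library compounds at 0.1 mM and 1% DMSO. Low Alr induction is 0.1 µM arabinose and high induction is 10 mM arabinose.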

E. coli TESEC Mtb Alr [4] = details: compound 0.1 mM; remark: listed apart in the source
Method: as §3

[5] = arabinose 1000 nM, raw OD600 reference: median of DMSO wells 0.294, cell-free background 0.041
[6] = arabinose 10000 nM, raw OD600 reference: median of DMSO wells 0.264, cell-free background 0.041
[7] = arabinose 100000 nM, raw OD600 reference: median of DMSO wells 0.201, cell-free background 0.041
[8] = arabinose 1000000 nM, raw OD600 reference: median of DMSO wells 0.193, cell-free background 0.041
[9] = arabinose 10000000 nM, raw OD600 reference: median of DMSO wells 0.146, cell-free background 0.041
[10] = arabinose induction (level): High, raw OD600 reference: median of DMSO wells 0.331, cell-free background 0.041
[11] = arabinose induction (level): Low, raw OD600 reference: median of DMSO wells 0.417, cell-free background 0.041
[12] = arabinose induction (level): High, raw OD600 reference: median of DMSO wells […], cell-free background 0.041
[13] = arabinose induction (level): Low, raw OD600 reference: median of DMSO wells 0.227, cell-free background 0.041
[14] = arabinose 100 nM, raw OD600 reference: median of DMSO wells 0.413, cell-free background 0.052
[15] = arabinose 10000000 nM, raw OD600 reference: median of DMSO wells […], cell-free background 0.052

Row | SMILES | growth [1] | growth (E. coli TESEC Mtb Alr [2]; [5]) | growth (E. coli TESEC Mtb Alr [2]; [6]) | growth (E. coli TESEC Mtb Alr [2]; [7]) | growth (E. coli TESEC Mtb Alr [2]; [8]) | growth (E. coli TESEC Mtb Alr [2]; [9]) | growth (E. coli TESEC Mtb Asd; [10]) | growth (E. coli TESEC Mtb Asd; [11]) | growth (E. coli TESEC Mtb DapB; [12]) | growth (E. coli TESEC Mtb DapB; [13]) | growth [3] | growth (E. coli TESEC Mtb Alr [4]; [14]) | growth (E. coli TESEC Mtb Alr [4]; [15])
1 | CCCCN(CCCC)CCC(O)c1cc2c(Cl)cc(Cl)cc2c2cc(C(F)(F)F)ccc12 (stereo unspecified) [Halofantrine hydrochloride] | 0.24 ± 0.011 | 0.313 ± 0.006 | 0.31 ± 0.0059 | 0.2 ± 0.014 | 0.18 ± 0.0064 | 0.175 ± 0.0054 | 0.282 ± 0.059 | 0.457 ± 0.054 | 0.259 ± 0.018 | 0.291 ± 0.037 | 0.53 ± 0.019 | 0.452 ± 0.016 | 0.427 ± 0.019
2 | COCCOC(=O)C1=C(C)NC(C)=C(C(=O)OC/C=C/c2ccccc2)C1c1cccc([N+](=O)[O-])c1 (stereo unspecified) [Cilnidipine] | 0.275 ± 0.0065 | 0.333 ± 0.0093 | 0.304 ± 0.028 | 0.195 ± 0.022 | 0.14 ± 0.015 | 0.164 ± 0.0066 | 0.187 ± 0.016 | 0.319 ± 0.026 | 0.169 ± 0.0093 | 0.21 ± 0.025 | 0.518 ± 0.028 | 0.457 ± 0.0093 | 0.253 ± 0.026
3 | COc1ccc(C(=O)c2ccccc2)c(O)c1 [Oxybenzone] | 0.114 ± 0.003 | 0.148 ± 0.011 | 0.15 ± 0.004 | 0.151 ± 0.017 | 0.0914 ± 0.0039 | 0.0993 ± 0.0024 | 0.223 ± 0.023 | 0.334 ± 0.01 | 0.186 ± 0.015 | 0.257 ± 0.0051 | 0.27 ± 0.011 | 0.377 ± 0.022 | 0.146 ± 0.021
4 | CCC(=O)O[C@]1(C(=O)CCl)[C@@H](C)C[C@H]2[C@@H]3CCC4=CC(=O)C=C[C@]4(C)[C@@]3(F)[C@@H](O)C[C@@]21C [Clobetasol propionate] | 0.148 ± 0.0028 | 0.19 ± 0.034 | 0.186 ± 0.011 | 0.161 ± 0.01 | 0.0968 ± 0.0071 | 0.156 ± 0.0017 | 0.264 ± 0.097 | 0.178 ± 0.017 | 0.145 ± 0.019 | 0.169 ± 0.021 | 0.326 ± 0.017 | 0.407 ± 0.015 | 0.122 ± 0.05
5 | CC(C)(C)c1ccc(C(O)CCCN2CCC(C(O)(c3ccccc3)c3ccccc3)CC2)cc1 (stereo unspecified) [Terfenadine] | 0.205 ± 0.0036 | 0.207 ± 0.14 | 0.296 ± 0.0092 | 0.181 ± 0.0044 | 0.136 ± 0.072 | 0.158 ± 0.0023 | 0.265 ± 0.054 | 0.421 ± 0.013 | 0.199 ± 0.013 | 0.239 ± 0.014 | 0.0576 ± 0.0093 | 0.0737 ± 0.031 | 0.0518 ± 0.00085
6 | Nc1ncnc2c1ncn2C1OC(COP(=O)(O)O)C(O)C1O (stereo unspecified) [Adenosine 5'-monophosphate monohydrate] | 0.26 ± 0.015 | 0.32 ± 0.013 | 0.2658 ± 0.0011 | 0.237 ± 0.021 | 0.175 ± 0.0094 | 0.15 ± 0.0046 | 0.276 ± 0.078 | 0.336 ± 0.058 | 0.214 ± 0.0055 | 0.25 ± 0.071 | 0.569 ± 0.09 | 0.374 ± 0.033 | 0.363 ± 0.013
7 | Cc1cc(NS(=O)(=O)c2ccc(N)cc2)no1 [Sulfamethoxazole] | 0.252 ± 0.0032 | 0.271 ± 0.017 | 0.212 ± 0.011 | 0.228 ± 0.0092 | 0.126 ± 0.0035 | 0.139 ± 0.0076 | 0.404 ± 0.042 | 0.41 ± 0.063 | 0.185 ± 0.011 | 0.205 ± 0.024 | 0.45 ± 0.031 | 0.432 ± 0.013 | 0.346 ± 0.005
